Hits are enriched below; roughly 3% of the tested compounds scored in any of these assays.
Peg3 prom inh: Peg3 promoter activity inhibition; HeLa PEG-Prom luciferase reporter, luminescence, overnight; inhibition, % at 20 µM; 360,000 tested, 1.7% active; AID 588405;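 active means inhibition of at least 50% at 20 µM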
ABHD5-PLIN5 inh: blocks binding of human ABHD5 to perilipin-5 | Q00G26+Q8WTS1 | Split G. princeps luciferase complementation, luminescence, 4 h | AID 602281 | 360,000 tested, 0.78% active | inhibition, % at 4 µM;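 active means inhibition above the mean inhibition across every tested compound plus 3 SD, cut at about 22% in these data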;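 further: 0% = DMSO only wells and the 100% control is not disclosed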
Target sequence (Q00G26 whole entry, looked up): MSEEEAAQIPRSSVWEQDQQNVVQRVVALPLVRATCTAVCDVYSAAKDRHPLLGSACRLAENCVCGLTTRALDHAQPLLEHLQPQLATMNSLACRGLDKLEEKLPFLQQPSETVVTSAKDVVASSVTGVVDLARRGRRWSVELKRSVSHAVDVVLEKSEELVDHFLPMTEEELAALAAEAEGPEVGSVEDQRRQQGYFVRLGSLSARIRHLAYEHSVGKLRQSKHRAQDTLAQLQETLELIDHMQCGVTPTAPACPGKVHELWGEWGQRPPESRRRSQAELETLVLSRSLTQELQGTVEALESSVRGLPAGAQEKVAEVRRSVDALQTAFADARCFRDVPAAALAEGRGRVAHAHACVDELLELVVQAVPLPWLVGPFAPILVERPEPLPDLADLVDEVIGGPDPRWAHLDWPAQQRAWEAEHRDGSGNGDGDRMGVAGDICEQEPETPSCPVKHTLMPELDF
Target sequence (Q8WTS1 whole entry, looked up): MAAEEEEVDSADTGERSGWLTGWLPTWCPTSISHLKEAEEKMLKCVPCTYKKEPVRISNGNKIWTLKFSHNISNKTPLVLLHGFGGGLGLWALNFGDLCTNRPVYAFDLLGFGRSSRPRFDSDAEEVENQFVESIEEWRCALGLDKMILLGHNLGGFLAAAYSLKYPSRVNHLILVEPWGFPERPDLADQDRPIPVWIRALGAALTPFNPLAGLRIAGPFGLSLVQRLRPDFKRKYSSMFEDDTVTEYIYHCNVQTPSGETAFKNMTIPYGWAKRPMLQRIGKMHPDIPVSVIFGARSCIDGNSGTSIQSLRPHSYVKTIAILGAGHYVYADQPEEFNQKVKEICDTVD
EWS-Fli inh: EWS/Fli transcriptional activity inhibition; A673 NR0B1-luciferase reporter, viability-normalised; inhibition, % at 12.6 µM; 350,000 tested, 0.67% active; AID 651661;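 active means mean inhibition of at least 50% after viability correction, with every replicate also passing that limit; inconclusive means mean reaches 50% but only one of two replicates passes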;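 further: firefly luciferase signal divided by Alamar Blue viability fluorescence both relative to DMSO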
Shn3 inh set2: reduces Shn3 3'UTR luciferase signal in osteoblasts | AID 588674 | 360,000 tested, 0.52% active | inhibition, % at 12.5 µM | Clone20 osteoblast Shn3 3'UTR firefly luciferase, 24 h;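 active means mean inhibition of at least 75% with every replicate also reaching 75%; inconclusive means mean inhibition at least 75% but some replicate below; inactive means mean inhibition below 75%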;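 further: 0% = median of neutral control wells and 100% = pilot-screen positive control compound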
TRPM1 prom inh: MITF TRPM1 promoter inhibition in SK-MEL-5 cells. SK-MEL-5 TRPM1 promoter luciferase, 24 h. inhibition, % at 12.5 µM. 330,000 tested, 0.83% active;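 active means mean inhibition across replicates of 60% or more, whatever share of single replicates reaches that level; inconclusive means some that reach 60%, reason not given; inactive means mean inhibition across replicates below 60%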
PAX8 reporter: PAX8 transcriptional activity inhibition; RMG-I TPO-luciferase reporter, SteadyGlo, 24 h; inhibition, % at 12.6 µM; 360,000 tested, 1.2% active;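 active means mean replicate inhibition at least 60% with every replicate also reaching 60%; inconclusive means only one of the two criteria is met; inactive means mean below 60% and not all replicates reaching 60%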;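 further: luciferase light reporting Pax8 driven TPO promoter activity; plate controls were median of neutral control wells for no effect and mitoxantrone controls for full effect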
Starred values were filed as active, the others as inactive; ? = inconclusive; / = no result shown.

SMILES	Peg3 prom inh	ABHD5-PLIN5 inh	EWS-Fli inh	Shn3 inh set2	TRPM1 prom inh	PAX8 reporter
OCC1OC(n2cnc3c(NCCc4ccccc4)ncnc32)C(O)C1O (stereo not drawn)	-40	-7	-24	-47	-43	-22
CCNC(=O)C[C@@H]1CC[C@H]2[C@@H](COC[C@@H](O)CN2C(=O)Nc2c(C)noc2C)O1	/	/	7	/	/	-12
CCCC1=Nc2cc(C(=O)NCCCOC(C)C)ccc2Sc2ccccc21	16	2	/	34	36	14
CCN1CCN(c2ccc(S(=O)(=O)N3CCCCC3)cc2NC(=O)/C=C/c2cccc(OC)c2OC)CC1	68*	11	15	-10	78*	13
O=C1c2cccc3cccc(c23)C(=O)N1OS(=O)(=O)c1ccccc1	-157	10	/	-44	-15	/
O=C1C=C(NCc2ccccc2)CCC1	1	-3	0	-6	11	74*
COc1ccc(NC(=O)C(c2ccc(C(F)(F)F)cc2)n2c(=O)c(-c3ccco3)nc3ccccc32)cc1 (stereo not drawn)	/	12	1	/	/	20
COc1ccc(Br)cc1C(C[N+](=O)[O-])c1c(N)n(C)c(=O)n(C)c1=O (stereo not drawn)	68*	7	14	55	80*	4
CC(C)Nc1nc(Cl)nc(N(C#N)CN2C(=O)c3ccccc3C2=O)n1	95*	-5	/	1	57	3
C[C@H](CO)N1C[C@H](C)[C@@H](CN(C)CC2CCCC2)Oc2cc(C#CC(C)(C)O)ccc2S1(=O)=O	/	/	15	/	/	/
C[C@H](CO)N1C[C@H](C)[C@@H](CN(C)Cc2ccccc2)OCCCC[C@H](C)Oc2ccc(NC(=O)Nc3ccc4c(c3)OCO4)cc2C1=O	/	/	64*	/	/	-15
COc1ccc2c(CC(=O)Nc3ncc(C)s3)coc2c1	65*	8	-30	-57	-40	-51
O=C(Nc1cccc(F)c1)N1CCCCN2[C@H](CO)[C@H](c3ccc(C#Cc4ccccc4)cc3)[C@@H]2C1	/	/	6	/	/	-41
Cc1c(C(=O)N2CCN(Cc3ccc4c(c3)OCO4)CC2)sc2ncnc(N3CCN(c4ccccc4)CC3)c12	58*	11	20	47	15	35
C[C@@H]1CN([C@@H](C)CO)C(=O)c2cc(C#CCN(C)C)cnc2O[C@@H]1CN(C)Cc1ccncc1	/	/	-12	/	/	/
O=c1cc(C(Cl)(Cl)Cl)oc2c1ccc1ccccc12	106*	2	/	75	69*	98*
COc1ccc(-c2ccc3n(c2=O)C[C@H]2[C@H](CO)[C@@H](C(=O)NC4Cc5ccccc5C4)N[C@@H]32)cc1	/	/	-3	/	/	14
CN1C(=O)c2cc(NC(=O)NC3CCCC3)ccc2OC[C@H]2O[C@@H](CC(=O)NCC3CC3)CC[C@@H]21	/	/	/	/	/	-7
CN(C)CCCNc1cc(C(C)(C)C)nc2c(-c3ccc(Cl)cc3)cnn12	104*	8	-5	-43	-26	5
C[C@@H]1CN([C@H](C)CO)C(=O)Cc2cc(NC(=O)CCN3CCOCC3)ccc2O[C@H]1CN(C)Cc1ccc(C(F)(F)F)cc1	/	/	-7	/	/	-9
O=C(NCc1ccccc1Cl)c1ccc(S(=O)(=O)N2CCCC2)cc1	52*	-9	8	-7	-1	3
Cc1cc(-n2c(C)cc(C(=O)CCl)c2C)no1	75*	2	28	27	76*	-3
CCOc1cccc(C=NNC(=O)C(=O)Nc2cccc(C(F)(F)F)c2)c1O	/	/	14	/	/	70*
COc1ccccc1Nc1c2ccccc2nc2ccccc12	88*	5	19	45	19	15
COCC(C)n1c(C)cc(C(=O)COC(=O)c2cc(=O)[nH]c3ccccc23)c1C (stereo not drawn)	52*	-1	41	32	/	-14
SMILES	Peg3 prom inh	ABHD5-PLIN5 inh	EWS-Fli inh	Shn3 inh set2	TRPM1 prom inh	PAX8 reporter
O=C(Nc1ccncc1)c1ccc2c(c1)OCCO2	-132	-1	/	-10	-29	/
Cc1n[nH]c(C)c1CCC(=O)N/N=C/c1c(C)[nH]c2ccccc12	13	-3	27	/	6	85*
C[C@@H]1CN([C@@H](C)CO)C(=O)Cc2cc(NS(=O)(=O)c3cn(C)cn3)ccc2O[C@H]1CN(C)Cc1ccc(C(F)(F)F)cc1	/	/	1	/	/	6
CO[C@H]1CN(C)C(=O)c2cc(NC(=O)Nc3ccccc3)ccc2OC[C@H](C)N(CC2CC2)C[C@H]1C	/	/	-4	/	/	/
CCC(=O)N(C)C[C@@H]1Oc2ncc(-c3ccc(C(=O)N(C)C)cc3)cc2C(=O)N([C@@H](C)CO)C[C@H]1C	/	/	-6	/	/	/
COc1ccc(-c2sc3cc4c(cc3c2C#Cc2cncn2C)OCO4)cc1	26	1	10	-4	-20	10
N=c1c2c(ncn1Cc1ccco1)Oc1c(ccc3ccccc13)C2c1ccccc1 (stereo not drawn)	80*	-1	/	9	15	8
Clc1ccc2oc3c(Cl)ncnc3c2c1	84*	0	39	-14	77*	27
COc1cccc(-c2ccc3n(c2=O)C[C@H]2[C@H](CO)[C@@H](C(=O)NC4CCC4)N[C@@H]32)c1	/	/	7	/	/	/
O=[N+]([O-])c1c(NCCO)cc(N2CCCCCC2)c2nonc12	16	-7	1	15	-5	23
C[C@@H]1CCCCO[C@H](CN(C)Cc2ccc(Cl)c(Cl)c2)[C@@H](C)CN([C@H](C)CO)C(=O)c2cc(NS(=O)(=O)c3ccccc3)ccc2O1	/	/	0	/	/	-25
COc1ccc(S(=O)(=O)N(C)C[C@H]2Oc3ccc(NC(=O)C4CCCCC4)cc3CC(=O)N([C@H](C)CO)C[C@H]2C)cc1	/	/	0	/	/	11
FC(F)(F)c1ccccc1Cc1c(-c2ccco2)nc2ccc(Br)cn12	14	34*	1	-17	/	-21
O=C1CC(Sc2nnnn2C2CCCCC2)C(=O)N1c1ccccc1 (stereo not drawn)	85*	15	/	25	1	/
C[C@@H]1CN([C@H](C)CO)C(=O)c2cc(NS(=O)(=O)c3cn(C)cn3)ccc2O[C@H]1CN(C)S(=O)(=O)c1cn(C)cn1	/	/	-2	/	/	3
CC(C)C[C@H]1COCc2cn(nn2)CC[C@@H](Cc2ccccc2)C(=O)N1	/	/	-1	/	/	0
O=C1CC(c2ccccc2)Oc2ccccc21 (stereo not drawn)	-75	12	-27	-18	-23	-64
O=C(Nc1cc(F)ccc1F)N[C@H]1C=C[C@@H](CC(=O)N2CCc3ccccc3C2)O[C@H]1CO	/	/	11	/	/	-10
COc1ccccc1NC(=O)N[C@@H]1CC[C@@H](CCNS(=O)(=O)c2ccc(F)cc2)O[C@@H]1CO	/	/	8	/	/	6

Screening data (PubChem)
